Compound activity: PubChem, National Center for Advancing Translational Sciences (NCATS)
Eya2 inh = inhibitors of human Eya2 phosphatase activity. recombinant Eya2, OMFP fluorescence dephosphorylation (OMFP is methylfluorescein phosphate). Potency, µM (titrated, usually from 76.9 µM), inactives show top-dose activity, negative = inhibition, most hits filed as inhibitors. 0.006% of 330,000 active. AID 488837; further: on the % scale 0 is the no-effect control and ±100 the full control effect
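Eya2 protein (added as 0.2 uM solution) was preincubated with compound for 10 min at ambient temperature in 50 mM HEPES pH 7.5, 50 mM NaCl, 5 uM MgCl2, 0.05% BSA, 1 mM DTT. OMFP (added at 50 uM) then reacted 10 min; fluorescence read at 485/525 nm.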
USP2a inh = inhibitors of human ubiquitin-specific protease USP2a | USP2 core, Ub-CHOP2 coupled fluorogenic reporter, 485/531 | Potency, µM (highest dose often 38.3 µM), inactives show top-dose activity change, negative = inhibition, most hits filed as inhibitors | O75604 | 0.01% of 330,000 active;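 further: plate controls were DMSO wells for no effect and full inhibition by NEM control for full effect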
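USP2 core (10nM final) preincubated 30min RT with compound in 20mM Tris-HCl pH 8.0, 2mM CaCl2, 2mM beta-mercaptoethanol, 0.05% CHAPS; 25nM Ub-CHOP2 plus 25nM reporter substrate added, fluorescence (Ex485/Em531) read after 60min.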
TSG101-PTAP inh = blocks PTAP/TSG101 interaction to inhibit HIV-1 budding; Q99816; Fluorescence polarization, FITC-PTAP peptide / Tsg101 binding; Potency, µM (titrated, usually from 115 µM), inactives show top-dose activity change, negative = inhibition, most hits filed as inhibitors; 340,000 tested, under 10 active; active means well fitted inhibition curve with a large enough effect in the main read-out, with a control signal flat, not every such curve was filed as active; inconclusive means small, poorly fitted or top-dose-only effect, or effect the other way, or a change in a side signal; inactive means no such curve, though single readings can be large or run the other way; further: % of control where 0% means no effect
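Fluorescence anisotropy tracks displacement of a FITC-tagged PTAP peptide (50 nM) from the Tsg101 binding domain (10 uM), following a 20 min room-temperature incubation at pH 7.5.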
12-LOX inh = blocks human arachidonate 12S-lipoxygenase | purified 12hLO, xylenol orange hydroperoxide absorbance | Potency, µM (highest dose often 108 µM), for inactives: top-dose activity change, negative = inhibition, usual class: inhibitors | 1.1% of 580,000 active | AID 1671190; further: on the % scale 0 is the no-effect control and ±100 the full control effect
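Hydroperoxide product was detected by ferrous iron/xylenol orange as the 573 to 405 nm absorbance ratio. Arachidonic acid at 40 uM (final) was turned over for 30 min at room temperature by 150 nM human 12hLO, pH 7.0 Hepes buffer, after 15 min compound preincubation.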
* hit, by the source's call; ? = inconclusive; nt = no result given; [ ] = remark or other dose. An excerpt weighted towards active compounds, which were near 1.1% of everything screened. Unless noted, the call rests on the fitted dose curve; in most records, active means well fitted curve in the direction sought with a large enough effect; inconclusive means small, poorly fitted or top-dose-only effect, or another doubt; inactive means no such curve, though single readings can be large; an effect the other way counts as inactive or inconclusive. Potency means the concentration at half of the fitted maximal effect.

SMILES	Eya2 inh	USP2a inh	TSG101-PTAP inh	12-LOX inh
Cc1nn(-c2ccc(F)cc2)c2nc(N)c(C#N)c(-c3ccc(O)c(O)c3)c12	0%	0%	1%	?
Clc1ccc(OCCn2ccnc2)c(Br)c1	4%	2%	-4%	3.2µM*
COc1ccc(/C=N/NC(=S)Nc2cccc(C(=O)O)c2)cc1	8%	-2%	-1%	?
CN(C)/C=C1\C(=O)ON=C1c1ccccc1	-19%	1%	-2%	-4%
CCCCN(CCCC)CC(O)Cn1cc(/C=C/C(=O)c2ccccc2)c2ccccc21 (stereo unspecified)	nt	nt	nt	45µM*
Cc1cc2ccccn2c1C(=O)c1ccncc1	6%	-1%	-7%	0%
COc1ccccc1-c1cc2c(Nc3ccc4c(c3)OCCO4)nccc2n1C	nt	nt	nt	-18%
N#Cc1cc2c(nc1N1CCN(C(C(=O)O)c3c[nH]c4ccccc34)CC1)CCCC2 (stereo unspecified)	nt	nt	nt	-2%
Cc1noc2c(-c3ccc4c(ccn4C)c3)cc(-c3cccnc3)nc12	nt	nt	nt	48%[176 µM]
CCOc1cccc2cc(S(=O)(=O)c3ccc(Cl)c(Cl)c3)c(=O)oc12	nt	nt	nt	-5%
FC(F)Sc1ccc(NC(=S)NCCC2=CCCCC2)cc1	nt	nt	nt	18µM*
CN(C(=O)COc1coc(CN2CCN(c3ccccc3)CC2)cc1=O)c1ccccc1	-20%	0%	-6%	14%
Cc1ccc(C(=O)Nc2ccc3oc(C)nc3c2)cc1	nt	nt	nt	12%
CCOC(=O)c1c(NC(=O)COc2ccccc2)sc(Cc2ccc3c(c2)OCO3)c1C	nt	nt	nt	-4%
Cc1nc2c(ccc3c(C)c(C)[nH]c32)s1	nt	nt	nt	28µM*
O=C(CSc1oc(-c2ccco2)nc1S(=O)(=O)c1ccc(Cl)cc1)NCC1CCCO1 (stereo unspecified)	-11%	-1%	-2%	7.9µM*
COc1cc(NC(=O)N2c3ccccc3Sc3ccccc32)c(C(=O)O)cc1OC	-8%	2%	-6%	20µM*
Cc1ccccc1/C=N/N1C(=O)CSC1=S	10%	8%	-1%	-13%
CN(C)C(=O)c1ccc(-c2cc(-n3ccnc3)ncn2)cc1	nt	nt	nt	25µM*
CCOc1cc(Br)cc(C(c2c(C(=O)O)[nH]c3ccccc23)c2c(C(=O)O)[nH]c3ccccc23)c1O	11%	5%	-3%	5.6µM*
O=c1[nH]c(Nc2ccccc2)cc2cc(Br)ccc12	nt	nt	-20%	16µM*
O=C(CCNC(=O)C1CCCC1)NCCc1ccsc1	nt	nt	nt	-39%
COc1ccccc1CNCC(c1ccccc1)c1ccccc1	6%	-1%	nt	2.5µM*
O=C(NC(=S)NCC1CCCO1)c1ccc(Cl)cc1 (stereo unspecified)	3%	4%	0%	40µM*
CCOC(=O)c1c(-c2cccs2)csc1N	9%	3%	-6%	45µM*
SMILES	Eya2 inh	USP2a inh	TSG101-PTAP inh	12-LOX inh
CSc1ccc(-c2cccc(CN)c2)cc1	nt	nt	nt	-2%[12.5 µM]
O=c1[nH]c(=S)[nH]c2nc(-c3ccccc3)cnc12	nt	nt	-2%	-6%
Cc1nn2c(c1-c1ccnn1C(C)C)N(C(=O)C(C)C)CCC2	nt	nt	nt	3%[176 µM]
Cc1cc(C)cc(NC(=O)Cn2c(-c3ccccc3)nc(C)c(CCO)c2=O)c1	nt	nt	nt	5%
COc1cccc(C(=O)Nc2ccc(N3CCN(Cc4ccccc4)CC3)cc2)c1	2%	1%	-10%	-8%
Cc1ccc(NC(=O)c2cc(-n3cnnc3)ccc2Cl)cc1	1%	0%	-3%	-19%
CCN(CC)c1ccc(NC(=S)NC(=O)c2cccs2)cc1	-3%	-1%	-2%	18µM*
CN(C)c1ccc(C=Nc2ccccc2)cc1	3%	0%	-4%	16%
COc1cc(NC(=S)NC(=O)c2ccc(C)cc2C)ccc1NC(=O)c1cccs1	-34%	-13%	2%	5µM*
COc1ccc(NC(=S)NN2C(C)CCCC2C)cc1 (stereo unspecified)	-14%	3%	2%	?
O=C(NC(=S)NC1CCCc2ccccc21)c1ccc(F)cc1 (stereo unspecified)	-13%	1%	7%	18µM*
S=c1[nH]nc(-c2ccc(Cl)cc2)n1/N=C/C=C/c1ccco1	-4%	-2%	2%	14µM*
O=C(O)Cc1sc(-c2ccccc2)nc1-c1ccccc1	16%	0%	-2%	12%
